High-throughput results from PubChem BioAssay.
D1 antag: Antagonist of Human D 1 Dopamine Receptor: qHTS. activity change, negative = inhibition, % at 10 µM. D(1A) dopamine receptor (Homo sapiens), P21728. 3.2% of 360,000 active. AID 504652, 2011. HEK293 TREx D1 cells, calcium flux, dopamine EC80; active compounds read low; in the data active means activity change below about -30%
Target sequence (P21728 whole entry, looked up): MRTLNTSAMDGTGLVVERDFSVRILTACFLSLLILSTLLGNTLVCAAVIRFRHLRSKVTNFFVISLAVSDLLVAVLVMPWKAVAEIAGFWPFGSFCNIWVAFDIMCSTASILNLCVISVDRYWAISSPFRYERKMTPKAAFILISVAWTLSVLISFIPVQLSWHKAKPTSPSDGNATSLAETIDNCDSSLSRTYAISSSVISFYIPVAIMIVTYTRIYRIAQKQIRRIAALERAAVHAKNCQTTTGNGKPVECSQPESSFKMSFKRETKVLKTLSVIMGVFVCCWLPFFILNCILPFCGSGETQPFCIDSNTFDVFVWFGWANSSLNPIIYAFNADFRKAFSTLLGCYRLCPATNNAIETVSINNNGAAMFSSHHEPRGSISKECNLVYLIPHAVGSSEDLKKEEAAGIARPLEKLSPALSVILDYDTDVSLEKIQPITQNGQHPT
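Calcium flux readout: force-coupled, inducible Hek293 Trex D1 line, cells induced overnight at 30 C with tetracycline, dye-loaded 30–90 min at RT. Antagonism scored against EC80 dopamine challenge given 180 s after compound.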
TRHR agonist: qHTS for Small Molecule Agonists and Allosteric Enhancers of Human TRH Receptor: Primary Screen for Agonists; Thyrotropin-releasing hormone receptor (Homo sapiens), P34981; 0.18% of 360,000 active; activation, % at 2 µM; AID 493084, 2011; TRHR cells, calcium flux fluo-8, FDSS agonist mode
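Read-out: compound-evoked intracellular calcium rise in TRHR cells, fluo-8 dye, kinetic FDSS fluorescence at 1 s/cycle following a 10-cycle baseline. Cells cultured overnight before dye loading (30 min–1.5 h, RT).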
TRHR enhancer: qHTS for Small Molecule Agonists and Allosteric Enhancers of Human TRH Receptor: Primary Screen for Enhancers | TRHR cells, fluo-8 calcium fluorescence, EC20 TRH enhancement | enhancement, % at 2 µM | 0.66% of 360,000 active | Thyrotropin-releasing hormone receptor (Homo sapiens), P34981; in the data active means enhancement above about 30%
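TRHR-expressing cells loaded with fluo-8 calcium dye were read kinetically (ex 480/em 530) during compound addition, then stimulated with an EC20 of TRH (10 nM final). Enhancement of the Gq-mediated intracellular calcium response was scored.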
D1 ag: Allosteric Agonists of the Human D1 Dopamine Receptor: qHTS; 1% of 360,000 active; D(1A) dopamine receptor (Homo sapiens), P21728; activation, % at 2 µM; HEK293 T-REx D1 cells, calcium flux, agonist mode; AID 504660, 2011
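Agonism was scored from calcium flux recorded over 180 s (1 read/s) after pintool compound addition, following a 10-cycle baseline. Cells were inducible force-coupled HEK293 TREx D1, plated overnight at 30 C and loaded with no-wash calcium dye.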
D1 potentiator: Potentiators of Human D1 Dopamine Receptor: qHTS | D(1A) dopamine receptor (Homo sapiens), P21728 | HEK293 TREx D1 cells, calcium flux, dopamine EC20 potentiation | potentiation, % at 10 µM | 0.036% of 360,000 active; in the data active means potentiation above about 30%
Hits are given with their value; n = inactive; x = no result given; ! = not active in a repeat. Rows were chosen to be rich in hits. Some 4.7% of all compounds tested hit in one or more screens of this group. Unless noted, no stated cut-off is given here; in the data, active means activation above about 30%; inactive means the rest.

SMILES | D1 antag | TRHR agonist | TRHR enhancer | D1 ag | D1 potentiator
O=C(Cc1ccc(Cl)cc1)NNC(=S)NC(=O)c1cccs1 | n | n | n | 47.4 | n
CC1(C)Cc2c(cnn2-c2cccc(F)c2)C(NC(=O)c2ccc[n+]([O-])c2)C1 (stereo unspecified) | n | n | 31 | n | n
COC(=O)c1c(C)oc2ccc(N(C(C)=O)S(=O)(=O)c3ccccc3)cc12 | -66 | n | n | n | n
OC(CNCCNc1ncccc1C(F)(F)F)Cn1ccc2ccccc21 (stereo unspecified) | -36 | n | n | n | n
O=C(c1ccccc1F)N1CCN(C2CCC(c3ccccc3)CC2)CC1 (stereo unspecified) | n | n | n | n | n
O=C(N/N=C/c1ccc(Cl)cc1Cl)c1ccncc1 | n | n | n | n | n
Cc1ccc(CNC(=O)C2CCCN(S(=O)(=O)c3cccc4nonc34)C2)cc1 (stereo unspecified) | n | n | n | n | n
Cc1ccc(S(=O)(=O)N2CCOCC2)cc1NC(=O)CSc1nnc(C2CC2)n1C1CC1 | n | n | n | n | n
CC(=O)OCc1c(-c2ccccc2)c2cc([N+](=O)[O-])ccc2n1C | -47.0 | n | n | n | n
O=C(NCCc1csc(-c2ccc(Cl)cc2)n1)c1cccs1 | n | n | n | n | n
CCc1ccc(NCc2cc3cc4c(cc3n(CC(=O)Nc3ccc(OC)cc3)c2=O)OCO4)cc1 | n | n | n | n | n
O=C(NCCc1nc2ccccc2n1Cc1ccc(Cl)cc1Cl)c1ccco1 | n | n | n | n | n
CCc1ccc(CNC(=O)c2ccc3c(c2)nc2n3CCCCC2)cc1 | n | n | n | n | n
CC(=C/c1ccccc1)/C=N/NC(=O)CSc1nc(C)cc(C)n1 | -33.9 | n | n | n | n
CCOc1ccc(NC(=O)[C@H]2O[C@@H]3OC(C)(C)O[C@@H]3[C@H]3OC(C)(C)O[C@H]32)cc1 | n | n | n | n | n
CC(C)(C)C(=O)Cn1nc(Cl)nc1Cl | n | n | 32 | n | n
CCOC(=O)N1CCC(Nc2nc(OC)nc(OC)n2)CC1 | n | n | n | n | n
Cc1cccc([S+](=O)([O-])NC2CCN(C#N)CC2)c1 | -81.0 | n | n | n | n
COc1ccc(C)cc1NC(=O)CSc1ccc(-c2sc(C)nc2C)nn1 | -50 | n | n | n | n
CC(=O)c1cccc(NC(=O)NCCc2c[nH]c3ccccc23)c1 | n | n | n | n | n
CC(=O)N1CCN(C(=S)NC(=O)c2ccc(S(=O)(=O)N3CCOCC3)cc2)CC1 | -31 | n | n | n | n
CN(Cc1ccccc1)Cc1c[nH]c2ccccc12 | -62 | n | n | n | n
COc1ccc(-c2oc3ncn4nc(COc5ccccc5C)nc4c3c2-c2ccc(OC)cc2)cc1 | n | n | n | n | n
O=C(/C=C/c1ccccc1)NC(NC(=S)Nc1ccc(Cl)cc1)C(Cl)(Cl)Cl (stereo unspecified) | n | n | n | n | n
COc1ccc(C(=S)N2CCN(c3cccc(Cl)c3)CC2)cc1 | -33! | n | n | n | n
SMILES | D1 antag | TRHR agonist | TRHR enhancer | D1 ag | D1 potentiator
CC1CCCCN1CCCNC(=O)Cn1ncc2c3ccccc3n(Cc3ccccc3)c2c1=O (stereo unspecified) | n | n | n | n | n
CN1C(=O)C2CN(CCc3ccccc3)CNC2N(C)C1=O (stereo unspecified) | -35.1 | n | n | n | n
CC(NCC(O)COCc1ccc(Cl)cc1)c1ccccc1 (stereo unspecified) | n | n | n | n | n
CC(C)COc1ccc(C(=O)NCC2OCCc3ccccc32)cc1 (stereo unspecified) | -31.0 | n | n | n | n
C=CCn1c(N)cc(=O)nc1SCC(=O)Nc1ccc(C)cc1 | n | n | 38.7 | n | n
Cc1ccc(OCCN2CCN(C)CC2)c([N+](=O)[O-])c1 | -38 | n | n | n | n
CCCCCc1cc(=O)oc2c(C(CCN3CCN(c4ccccc4)CC3)c3ccc(N(C)C)cc3)c(OC)cc(OC)c12 (stereo unspecified) | n | n | n | n | n
